# SW480 rereplic = induces DNA re-replication in SW480 colon adenocarcinoma cells; SW480 DNA re-replication, Hoechst DNA content imaging, 48 h; Potency, µM (titrated, usually from 46.1 µM), usual class: activators; actives 1.8% (n = 340,000); further: nearly all actives have a fitted effect of over 55% in size
#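 DNA re-replication was detected as more nuclei of elevated Hoechst intensity after 48 hr exposure to compound (23 nL pinned per well of 250 cells).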
# IL-1B inflam inh = blocks inflammasome-driven IL-1 beta release | THP-1 LPS/ATP IL-1B secretion, AlphaLISA, 16 h; active compounds read low | activity change, % at 57.5 µM | actives 4.7% (n = 360,000) | AID 743279; in the data active means activity change below about -50%; inconclusive means mostly about -30% to -49%
#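 THP-1 cells pretreated 1 hr with compounds (up to 57.5 uM final), then stimulated with LPS (250 ng/mL final) plus ATP (1.25 mM final); secreted IL-1B measured by AlphaLISA after 16 hr, decreased signal indicating inhibition.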
# MCF10A rerep = inducers of DNA re-replication in MCF 10A breast cells. MCF 10A DNA re-replication, Hoechst nuclear intensity, 48 h. Potency, µM (highest dose often 46.1 µM), actives largely listed as activators. actives 2.9% (n = 350,000); further: nearly all actives have a fitted effect of over 50% in size
# KB-V1 MDR tox = kills drug-selected multidrug resistant KB-V1 cells | KB-V1 MDR cells viability, CellTiter-Glo, 72 h | Potency, µM (highest dose often 46.1 µM), usual class: cytotoxic | actives 3.4% (n = 400,000) | AID 1347076; further: nearly all actives have a fitted effect of over 60% in size
#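 Compound-treated KB-V1 multidrug-resistant cells, 72 h, 37 degrees C; viability by CellTiter-Glo. Fitted qHTS curves give the values.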
# KB-3-1 tox = kills parental KB-3-1 adenocarcinoma cells; KB-3-1 viability, CellTiter-Glo ATP luminescence, 72 h; Potency, µM (doses to about 46.1 µM), actives largely listed as cytotoxic; actives 1.4% (n = 400,000); further: nearly all actives have a fitted effect of over 60% in size
#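 Cells are dispensed, compounds pinned in, plates held at 37 °C for 72 h, then CellTiter-Glo is added and luminescence read after 10 minutes. Cell line: parental KB-3-1 in phenol-red-free DMEM, 10% FBS.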
# Numbers stand for hits; n = inactive; u = inconclusive; x = not tested or not shown; ! = not active in a repeat; [ ] = dose if it differs, or a comment. Most compounds without a hit are left out; they make up all but 9.9% or so of the library. Unless noted, the call rests on the fitted dose curve; in most records, active means well fitted curve in the direction sought with a large enough effect; inconclusive means small, poorly fitted or top-dose-only effect, or another doubt; inactive means no such curve, though single readings can be large; an effect the other way counts as inactive or inconclusive.
SMILES,SW480 rereplic,IL-1B inflam inh,MCF10A rerep,KB-V1 MDR tox,KB-3-1 tox
Cc1ccc(OCC(=O)Nc2ccc(N3CCCC3)cc2)cc1C,n,n,n,n,n
Cc1ccc(C2CC(=O)c3cnc(N4CCN(c5ccccc5)CC4)nc3C2)cc1 (stereo unspecified),n,n,n,5.17µM,u
O=C(c1ccc(Cn2cc([N+](=O)[O-])cn2)o1)N1N=C(C(F)F)CC1(O)C(F)F (stereo unspecified),n,n,n,u,n
Cc1cccn2c(CNCC3(c4ccccc4)CCCC3)c(C(=O)N3CCOCC3)nc12,n,n,n,u,n
CCOC(=O)CNC(=O)N1CCc2ccc(NC(=O)c3ccccc3Cl)cc2C1,n,n,7.3µM,u,n
O=C(N=Nc1c(O)[nH]c2ccccc12)c1cccc(S(=O)(=O)Nc2ccccc2Cl)c1,n,n,n,n,n
COc1ccc(CN2C[C@@H](CO)O[C@@H](n3cnc4c(NCc5ccc(F)cc5)ncnc43)C2)cc1,x,n,x,n,n
COc1ccccc1NC(=O)CSc1nc2ccccc2c2nc(-c3ccccc3)nn12,x,x,x,n,n
CC12CCC(O)CC1=CCC1C2CCC2(C)C3=NN=CC3CC12 (stereo unspecified),u,n,18µM,u,u
CC(=O)c1ccc(NC(=O)c2ccc(COc3ccccc3[N+](=O)[O-])o2)cc1,n,n,n,10.3µM,u
Cc1ccc(C)c(NC(=S)NNc2ccc(F)cc2F)c1,n,-100.3,u,n,n
CCC(Sc1nc2sc(C(=O)OC)c(C)c2c(=O)n1N)C(=O)NCC1CCCO1 (stereo unspecified),n,n,n,16.4µM,n
Cc1ccc(CN2CC(C(=O)N3CCN(c4ccccc4Cl)CC3)CC2=O)cc1 (stereo unspecified),n,-58,n,n,n
O=C1C(Nc2ccccc2)=C(N2CCCCC2)C(=O)c2ccccc21,n[9.22 µM],n,u,n,u
COc1ccc2nc(NC(=O)C3CCCN(S(=O)(=O)c4cccs4)C3)sc2c1 (stereo unspecified),n,-58.7,n,n,n
COc1ccc([N+](=O)[O-])cc1NC(=O)COC(=O)c1ccccc1O,u,n,n,n,n
COc1ccc(NC(=O)CN(C)C(=O)c2ccc(N3CCCCC3)c([N+](=O)[O-])c2)cc1,n,n,n,u,n
O=c1[nH]c2cccnc2n1Cc1ccccc1,n,n,n,n,n
Cc1ccc(C(=O)NNC(=O)c2cccc(Br)c2)cc1,n[1.84 µM],n,n,n,n
C=CCOc1ccc(CN(C)C(=O)CNC(=O)c2ccc(-c3ccccc3)cc2)cc1,u,n,n,2.3µM,4.6µM
O=C(O)/C=C/c1ccc(S(=O)(=O)NCc2cccnc2)cc1,n,n,n,n,n
COc1ccc(/C=C/C(=O)NC(=S)Nc2ccccc2C(=O)NC2CCCCC2)cc1,4.11µM,n,18.4µM,u,n
O=C(NCCn1cc(SCc2ccccc2)c2ccccc21)c1c(F)cccc1F,n,u,n,n,n
N=c1c2c(-c3ccccc3)c(-c3ccccc3)n(Cc3ccco3)c2ncn1CCN1CCOCC1,n,-81,u,u,u
CCOc1ccccc1CNC(=O)Cn1c(-c2ccccc2)cc(C(C)=O)c1C,x,x,x,n,n
SMILES,SW480 rereplic,IL-1B inflam inh,MCF10A rerep,KB-V1 MDR tox,KB-3-1 tox
CCN(CC)C(=O)c1ccc(S(=O)(=O)N2CCC(c3nc4ccccc4s3)CC2)cc1,n,u,u,7.31µM,20.6µM
O=[N+]([O-])c1cc(-c2ncccn2)cs1,n,n,n,n,n
CCCCc1nc2c(C)c(N)cnc2n1Cc1cccc([N+](=O)[O-])c1,n,n,n,n,n
CCOC(=O)c1cc(CC)sc1NC(=O)C1CC(=O)NN1Cc1ccccc1 (stereo unspecified),n,-60.3,n,n,n
O=C(CSc1cn(CCNC(=O)c2ccccc2F)c2ccccc12)Nc1ccc(F)cc1,x,x,x,n,n
CCOc1ccccc1NC(=O)Cn1nnc(C(=O)NCc2ccco2)c1N,u,n,0.13µM,0.26µM,0.01µM
Oc1ccc(-c2nc(-c3ccc(F)cc3)c(-c3ccncc3)[nH]2)cc1,3.5µM,n,n,n,u
C=C1[C@H]2O[C@H]2[C@@H](OC(C)=O)[C@@]2(C)[C@@H](OC(C)=O)C[C@@H](OC(C)=O)[C@@](C)(O)[C@@H]2[C@@H](OC(C)=O)[C@@]2(O)[C@@H](C)C(=O)O[C@H]2[C@H]1Cl,n[9.22 µM],n,u,n,n
CCOc1cccc2sc(NC(=O)CS(=O)(=O)c3ccc(C)cc3)nc12,x,x,x,n,n
N=c1c2c(n(Cc3ccc([N+](=O)[O-])cc3)c3c1CCC3)CCCC2,n,n,n[9.22 µM],n,n
Cc1cc(=O)oc2cc(OCCCC[n+]3ccccc3)ccc12,n,n,n,n,n
CCOc1ccccc1NC(=O)CSC1=Nc2ccccc2C2=NC(CC(=O)NC3CCCCC3)C(=O)N12 (stereo unspecified),x,x,x,n,n
CCOc1ccc(OCC)c(-c2c(=O)n(OCc3ccccc3C(=O)OC)c3ccccc3[n+]2[O-])c1,n,n,n,3.66µM,n
COc1ccc(C(=O)C(CN2CCOCC2)c2ccccc2)cc1F (stereo unspecified),u,-101.2,11.6µM,u,u
O=C(COC(=O)c1ccccc1SCC(=O)N1CCCC1)NCc1ccccc1,n,n,n,n,n
COc1ccc(-c2c(C)c3ccc(O)c(CN4CCCC(C)C4)c3oc2=O)cc1OC (stereo unspecified),x,x,x,n,n
CCc1ccc2nc(N=C(N)N)nc(C)c2c1,n,-91.3,n,n,23.1µM
CC(=O)O[C@H]1C(=O)[C@]2(C)[C@H]([C@H](OC(=O)c3ccccc3)[C@]3(O)C[C@H](OC(=O)[C@H](O)[C@@H](NC(=O)c4ccccc4)c4ccccc4)C(C)=C1C3(C)C)[C@]1(OC(C)=O)CO[C@@H]1C[C@@H]2O,u,n,n,18µM,0.16µM
C[C@H](NC(=O)c1nc[nH]c1C(=O)N[C@@H](C)c1ccccc1)C(=O)OC(C)(C)C,n,n,n,n,n
CN1OC[C@@H]2CN(C(=S)NCCc3ccccc3)[C@H](c3ccc(-n4ccnc4)cc3)C[C@@H]21,x,n,x,n,n
CCCCCCCCCCn1ccc(=N)cc1,21µM,-95,u,u,2.3µM
COc1ccc(-n2nc3c(N4CCC(C(=O)NCCc5ccccc5)CC4)nnc(C)c3c2C)cc1,x,x,x,u,n
Cc1cn2c(=O)c(S(=O)(=O)NCCc3ccccc3)c(C)nc2s1,x,x,x,n,n
O=C(Nc1cccnc1)c1ccc(COc2ccccc2Cl)o1,n,n,n,u,u
COc1ccc(/C=C/c2nc(-c3ccccc3O)n[nH]2)cc1OC,n,-99,u,n,n
CC(=O)c1ccc(S(=O)(=O)N(C)CCCC(=O)NCc2ccc3c(c2)OCO3)cc1,n,n,n,n,n
CCn1cnc2cc(NCc3ccncc3)ccc21,n,n,15µM,n,n
O=C(CN1CCN(c2ccc(F)cc2)CC1)N1CCC(Cc2ccccc2)CC1,8.2µM,-52,8.2µM,u,n

# Compound activity as filed in PubChem BioAssay.
